Source: PubChem BioAssay (NCATS)
Values joined by “and” are separate entries in the source; they are usually repeats but may differ in a detail not shown here. Identical values can stand only once. Records with an inconclusive call do not appear. A call without a number means that no potency is given here. Active and inactive are the calls of the source. Unless noted, calls follow the shape of the dose curve; as a rule, active = well fitted curve in the direction sought with a large enough effect; inconclusive = small, poorly fitted or top-dose-only effect, or another doubt; inactive = no such curve, though single readings can be large; an effect the other way counts as inactive or inconclusive.

How the values were obtained:
[1] = Cell Viability - Mesenchymal (AID 546);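 also: cells exposed to compound for 40 hours before reading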
How it was run: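 Human renal mesenchymal cells (glomerulus-derived), 1000 cells/well, 5 hr 37 °C pre-incubation; compound 40 hr, 37 °C; CellTiter-Glo, 20 min RT; luminescence; AC50 via Hill equation.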

[2] = target: 3',5'-cyclic-AMP phosphodiesterase 4B (Homo sapiens) (UniProt Q07343); assay: qHTS Assay for Inhibitors of PDE-IV (AID 607; active = well fitted activation curve with a large enough effect in the main read-out, with a control signal flat, not every such curve was filed as active)
Sequence of 3',5'-cyclic-AMP phosphodiesterase 4B (Homo sapiens) (Q07343 whole entry, looked up): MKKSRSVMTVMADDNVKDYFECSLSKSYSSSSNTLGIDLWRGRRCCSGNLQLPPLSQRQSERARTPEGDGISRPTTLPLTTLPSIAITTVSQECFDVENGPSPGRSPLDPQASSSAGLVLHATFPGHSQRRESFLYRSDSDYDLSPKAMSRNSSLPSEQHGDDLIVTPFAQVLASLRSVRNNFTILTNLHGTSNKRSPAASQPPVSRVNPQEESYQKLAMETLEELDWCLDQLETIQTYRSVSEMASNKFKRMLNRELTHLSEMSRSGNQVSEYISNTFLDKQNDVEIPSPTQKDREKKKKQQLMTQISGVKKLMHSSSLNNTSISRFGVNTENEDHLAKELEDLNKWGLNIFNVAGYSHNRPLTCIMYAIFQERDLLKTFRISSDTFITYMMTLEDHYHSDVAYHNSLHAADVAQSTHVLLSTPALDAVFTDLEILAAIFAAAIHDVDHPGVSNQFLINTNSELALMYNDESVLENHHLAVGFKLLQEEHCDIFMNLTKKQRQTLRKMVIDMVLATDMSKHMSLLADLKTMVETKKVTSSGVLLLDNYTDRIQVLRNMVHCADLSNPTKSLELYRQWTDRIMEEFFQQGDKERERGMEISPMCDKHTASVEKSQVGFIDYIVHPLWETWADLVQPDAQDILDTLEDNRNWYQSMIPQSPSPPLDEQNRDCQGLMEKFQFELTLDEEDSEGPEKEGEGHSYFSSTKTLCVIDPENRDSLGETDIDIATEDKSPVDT
How it was run: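 HEK293 ACTOne cells with CNG channel (1000/well), endogenous PDE4; membrane potential dye, compounds up to 22.9 uM final. Fluorescence Ex 535/Em 590; RO 20-1724 (100 uM final) as reference.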

[3] = Cellular Toxicity (caspase-3) HepG2 (AID 654);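 also: cells exposed to compound for 16 hours before reading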
How it was run: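 Luminescent Caspase-Glo 3/7 readout after 16 hr compound exposure of human hepatocellular carcinoma HepG2 cells at 37 °C; qHTS concentration-response, normalized DMSO = 0%, 100 uM tamoxifen = 100%; AC50 by standard Hill equation.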

[4] = Cellular Toxicity (caspase-3) Jurkat (AID 655);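 also: cells exposed to compound for 16 h at 37 °C before reading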; also: potency is read from the fitted curve at half-maximal effect
How it was run: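 Luminescent Caspase-Glo 3/7 read-out (20 min, room temperature) after 16 h compound treatment at 37 C of 5000 Jurkat cells per well. AC50 derived by Hill-equation fitting, scaled between DMSO basal and 100 uM tamoxifen stimulation.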

[5] = Cellular Toxicity (caspase-3) HUV-EC-C (AID 656)
How it was run: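 Luminescent Caspase-Glo 3/7 readout after 16 h, 37 °C compound exposure of HUV-EC-C endothelial cells, 1000 per well, complete medium. AC50 derived by Hill fitting, with DMSO as baseline and 100 uM tamoxifen as full activation.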

[6] = Cellular Toxicity (caspase-3) SHSY5Y (AID 657)
How it was run: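 Luminescent Caspase-Glo 3/7 read-out, 1 hr room temperature, follows 16 hours of compound treatment of SH-SY5Y cells at 37 °C. Normalization: DMSO basal, 10 uM staurosporine as 100%; AC50 values from Hill-equation concentration-response fits.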

[7] = Cellular Toxicity (caspase-3) BJ (AID 658)
How it was run: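 qHTS, BJ fibroblasts, 1000 cells/well; 5 hr preincubation, 16 hr compound, 37 °C; Caspase-Glo 3/7 reagent, 1 hr RT; luminescence. DMSO = 0%, 10 uM staurosporine = 100%. Hill-equation AC50.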

[8] = Cellular Toxicity (caspase-3) MRC-5 (AID 659)
How it was run: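 MRC-5 fibroblasts, 1500/well; 16 h cpd, 37 °C; Caspase-Glo 3/7, 1 h RT; lumi read. Norm: DMSO = 0%, 10 uM staurosporine = 100%. Hill-fit AC50 from qHTS conc-response.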

[9] = Cellular Toxicity (caspase-3) Mesangial (AID 660);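 also: combined caspase 3 and 7 activity read by Caspase-Glo luminescence; cells exposed to compound for 16 h before the caspase read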
How it was run: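 Luminescent Caspase-Glo 3/7 readout (aminoluciferin substrate cleavage, 20 min RT) after 16 h compound exposure at 37 °C of normal human mesangial cells. Signal increase normalized between DMSO basal and 100 uM tamoxifen; Hill-equation AC50.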

[10] = Cellular Toxicity (caspase-3) SK-N-SH (AID 661); also: potency is read from the fitted curve at half-maximal effect
How it was run: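 Luminescent Caspase-Glo 3/7 read-out after 16 hr compound exposure of SK-N-SH neuroblastoma cells at 37 °C. Signal increase normalized to DMSO (basal) and 10 uM staurosporine (100%); AC50 from Hill equation fits of qHTS concentration-response data.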

Structure (SMILES)	outcome [1]	Potency [2]	outcome [3]	Potency [4]	outcome [5]	outcome [6]	outcome [7]	outcome [8]	outcome [9]	Potency [10]
NS(=O)(=O)c1cc2c(cc1Cl)NCNS2(=O)=O	inactive	inactive	inactive	inactive	inactive	inactive	inactive	inactive	inactive	inactive
N[C@@H](Cc1c[nH]c2ccc(O)cc12)C(=O)O	inactive	inactive	inactive	inactive	inactive	inactive	inactive	inactive	inactive	inactive
CN1CCN(CCCN2c3ccccc3Sc3ccc(Cl)cc32)CC1		inactive								
NC12CC3CC(CC(C3)C1)C2		inactive								
Cc1cn([C@H]2C[C@H](N=[N+]=[N-])[C@@H](CO)O2)c(=O)[nH]c1=O	inactive		inactive	inactive	inactive	inactive	inactive	inactive	inactive	inactive
CCC1(c2ccccc2)C(=O)NCNC1=O	inactive	inactive	inactive	inactive	inactive	inactive	inactive	inactive	inactive	inactive
CN(C)CCCN1c2ccccc2CCc2ccc(Cl)cc21		inactive								
Nc1ccn([C@H]2CC[C@@H](CO)O2)c(=O)n1	inactive		inactive	inactive	inactive	inactive	inactive	inactive	inactive	inactive
Clc1ccc(C(c2ccccc2Cl)C(Cl)Cl)cc1 (centres undefined)	inactive		inactive	inactive	inactive	inactive	inactive	inactive	inactive	
Cn1c(=O)c2c(ncn2C)n(C)c1=O	inactive	inactive	inactive	inactive	inactive	inactive	inactive	inactive	inactive	inactive
OCCN1CCN(CCCN2c3ccccc3Sc3ccc(C(F)(F)F)cc32)CC1		inactive								
Cc1ccc(-c2cc(C(F)(F)F)nn2-c2ccc(S(N)(=O)=O)cc2)cc1	inactive		inactive	inactive	inactive	inactive	inactive	inactive		inactive
COc1nc(C)nc(Cl)c1NC1=NCCN1		inactive								
CN(C)c1nc(N(C)C)nc(N(C)C)n1		inactive								
COc1cc2c(c(OC)c1OC)-c1ccc(OC)c(=O)cc1[C@@H](NC(C)=O)CC2	inactive	inactive	inactive	3.98 nM (active) and 3.16 nM (active)	inactive	inactive	inactive	inactive	inactive	200 nM (active) and 251 nM (active)
Nc1c2c(nc3ccccc13)CCCC2	inactive		inactive	inactive	inactive	inactive	inactive	inactive	inactive	inactive
COc1ccc2c(c1)c(CC(=O)O)c(C)n2C(=O)c1ccc(Cl)cc1	inactive	inactive	inactive	inactive	inactive	inactive	inactive	inactive	inactive	inactive

Structure (SMILES)	outcome [1]	Potency [2]	outcome [3]	Potency [4]	outcome [5]	outcome [6]	outcome [7]	outcome [8]	outcome [9]	Potency [10]
NCCc1cnc[nH]1		inactive								
CC(C)C(=O)Nc1ccc([N+](=O)[O-])c(C(F)(F)F)c1	inactive	inactive	inactive	inactive	inactive	inactive	inactive	inactive	inactive	inactive
O=c1[nH]cc(F)c(=O)[nH]1	inactive	inactive	inactive	inactive	inactive	inactive	inactive	inactive	inactive	inactive
NCCS(=O)(=O)O	inactive	inactive	inactive	inactive	inactive	inactive	inactive	inactive	inactive	inactive
CN1CCC(=C2c3ccccc3CC(=O)c3sccc32)CC1		inactive								
Cc1cn([C@H]2C=C[C@@H](CO)O2)c(=O)[nH]c1=O	inactive		inactive	inactive	inactive	inactive	inactive	inactive	inactive	inactive
CN(C)C(=N)N=C(N)N		inactive								
OCCN(CCO)c1nc(N2CCCCC2)c2nc(N(CCO)CCO)nc(N3CCCCC3)c2n1		inactive								
Cn1c(=O)c2[nH]cnc2n(C)c1=O	inactive	inactive	inactive	inactive	inactive	inactive	inactive	inactive	inactive	inactive
CCOC(=O)c1ncn2c1CN(C)C(=O)c1cc(F)ccc1-2		inactive								
CN(Cc1cnc2nc(N)nc(N)c2n1)c1ccc(C(=O)N[C@@H](CCC(=O)O)C(=O)O)cc1		inactive								
O=C(c1ccc(F)cc1)C1CCN(CCn2c(=O)[nH]c3ccccc3c2=O)CC1		inactive								
COc1ccc(CCN(C)CCCC(C#N)(c2ccc(OC)c(OC)c2)C(C)C)cc1OC (centres undefined)	inactive		inactive	inactive	inactive	inactive	inactive	inactive	inactive	inactive
CC(C)NCC(O)c1ccc(O)c(O)c1 (centres undefined)	inactive		inactive	inactive	inactive	inactive	inactive	inactive	inactive	inactive
COc1ccc2[nH]cc(CCNC(C)=O)c2c1	inactive	inactive	inactive	inactive	inactive	inactive	inactive	inactive	inactive	inactive
O=c1c(-c2ccc(O)cc2)coc2cc(O)cc(O)c12			inactive	inactive	inactive		inactive	inactive	inactive	inactive
CC(COc1ccccc1)N(CCCl)Cc1ccccc1 (centres undefined)					inactive	inactive		inactive	inactive	
